Results as given in the supplement of paper PMC11732987, “Enantioselective OTUD7B fragment discovery through chemoproteomics screening and high-throughput optimisation” (Communications Chemistry, 2025).

Key:
Assay in all cases: log2 ratio of Biotin-Ahx-Ub-VS probe labelling (fragment/DMSO); higher = less target engagement (more negative = stronger competition), active = hit call of the paper (q ≤ 0.05, log2 ratio ≤ -1)
Conditions in all cases: compound concentration: 200 uM; treatment time: 3 h
[1] = target: T1, USP19 (UniProt O94966)
T1 sequence (whole entry): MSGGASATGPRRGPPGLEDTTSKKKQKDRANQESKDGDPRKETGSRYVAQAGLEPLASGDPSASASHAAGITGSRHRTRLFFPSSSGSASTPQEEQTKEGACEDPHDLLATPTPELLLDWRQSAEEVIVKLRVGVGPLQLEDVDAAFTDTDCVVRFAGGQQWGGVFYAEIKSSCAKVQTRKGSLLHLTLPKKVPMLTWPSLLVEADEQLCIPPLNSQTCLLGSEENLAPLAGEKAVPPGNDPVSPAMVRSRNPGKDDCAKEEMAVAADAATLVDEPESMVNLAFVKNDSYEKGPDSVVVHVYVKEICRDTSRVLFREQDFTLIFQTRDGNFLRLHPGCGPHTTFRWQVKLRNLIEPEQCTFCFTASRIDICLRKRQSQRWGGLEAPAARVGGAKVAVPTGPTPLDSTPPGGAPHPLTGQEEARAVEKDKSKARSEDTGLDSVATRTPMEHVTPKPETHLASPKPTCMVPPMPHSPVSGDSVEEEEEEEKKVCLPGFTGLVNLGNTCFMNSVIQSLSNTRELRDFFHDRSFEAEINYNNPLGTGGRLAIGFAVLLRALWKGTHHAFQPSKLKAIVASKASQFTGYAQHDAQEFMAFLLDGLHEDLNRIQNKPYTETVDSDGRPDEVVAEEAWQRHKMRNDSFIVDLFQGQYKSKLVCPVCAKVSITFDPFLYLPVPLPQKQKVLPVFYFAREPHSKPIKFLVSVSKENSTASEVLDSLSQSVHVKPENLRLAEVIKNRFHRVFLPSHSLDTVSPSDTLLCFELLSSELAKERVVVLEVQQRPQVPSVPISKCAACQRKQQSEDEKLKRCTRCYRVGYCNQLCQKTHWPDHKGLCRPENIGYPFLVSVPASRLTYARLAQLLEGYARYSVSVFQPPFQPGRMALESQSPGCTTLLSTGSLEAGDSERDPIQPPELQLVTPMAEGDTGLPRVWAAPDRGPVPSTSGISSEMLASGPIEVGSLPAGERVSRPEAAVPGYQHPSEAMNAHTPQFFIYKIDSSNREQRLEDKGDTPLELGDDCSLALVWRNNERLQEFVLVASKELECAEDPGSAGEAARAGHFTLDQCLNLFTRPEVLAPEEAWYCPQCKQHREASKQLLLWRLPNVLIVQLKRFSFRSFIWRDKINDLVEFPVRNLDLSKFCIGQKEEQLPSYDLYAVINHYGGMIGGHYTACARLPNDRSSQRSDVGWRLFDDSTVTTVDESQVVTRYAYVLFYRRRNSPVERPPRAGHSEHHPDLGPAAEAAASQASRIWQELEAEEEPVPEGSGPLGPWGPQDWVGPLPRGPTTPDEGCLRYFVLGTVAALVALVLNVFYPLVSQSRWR
Outline: (§1)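 HEK293T lysate (495 µg per sample, in Tris/CHAPS/IGEPAL buffer with protease inhibitors) was treated in triplicate with fragment at 200 µM or with DMSO for 3 h. It was then treated with Biotin-Ahx-Ub-VS (0.5 µM final) for 1 h. Labelled DUBs were NeutrAvidin-enriched, digested with LysC and trypsin, and run by diaPASEF LC-MS/MS. Spectronaut label-free quantities were global-median-normalised. Values are average log2 ratios fragment/DMSO by unpaired t-test, using proteins with ≥2 unique peptides.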

[2] = target: USP24 (UniProt Q9UPU5)
Outline: as §1

[3] = target: T2, USP25 (UniProt Q9UHP3)
T2 sequence (whole entry): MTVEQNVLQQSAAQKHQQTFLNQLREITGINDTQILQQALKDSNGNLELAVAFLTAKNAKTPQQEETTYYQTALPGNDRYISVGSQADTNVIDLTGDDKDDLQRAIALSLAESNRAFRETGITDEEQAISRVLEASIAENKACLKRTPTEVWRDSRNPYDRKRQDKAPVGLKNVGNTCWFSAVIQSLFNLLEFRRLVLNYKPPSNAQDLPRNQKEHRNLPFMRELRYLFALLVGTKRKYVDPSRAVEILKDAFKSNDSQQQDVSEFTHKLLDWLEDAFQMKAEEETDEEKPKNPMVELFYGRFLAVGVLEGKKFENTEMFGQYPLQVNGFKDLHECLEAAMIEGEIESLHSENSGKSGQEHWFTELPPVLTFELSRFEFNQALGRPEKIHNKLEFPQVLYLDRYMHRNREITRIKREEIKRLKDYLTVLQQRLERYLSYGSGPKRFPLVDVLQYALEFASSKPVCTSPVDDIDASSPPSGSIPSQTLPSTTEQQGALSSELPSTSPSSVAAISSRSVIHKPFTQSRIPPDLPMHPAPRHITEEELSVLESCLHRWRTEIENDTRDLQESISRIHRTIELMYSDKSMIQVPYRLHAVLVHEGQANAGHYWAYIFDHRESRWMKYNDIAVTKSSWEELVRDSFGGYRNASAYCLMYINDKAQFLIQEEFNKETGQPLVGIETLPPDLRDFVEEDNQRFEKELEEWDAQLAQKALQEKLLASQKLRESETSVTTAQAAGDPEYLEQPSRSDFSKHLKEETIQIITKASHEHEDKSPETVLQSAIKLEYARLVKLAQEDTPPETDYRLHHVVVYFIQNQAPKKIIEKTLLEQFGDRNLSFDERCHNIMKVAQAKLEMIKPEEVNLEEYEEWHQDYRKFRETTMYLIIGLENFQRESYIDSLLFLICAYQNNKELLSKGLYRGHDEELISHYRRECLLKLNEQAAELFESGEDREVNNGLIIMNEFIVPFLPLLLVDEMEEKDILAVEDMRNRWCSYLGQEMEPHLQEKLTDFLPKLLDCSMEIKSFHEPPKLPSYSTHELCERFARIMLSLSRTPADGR
Outline: as §1

[4] = target: T3, USP28 (UniProt Q96RU2)
T3 sequence (whole entry): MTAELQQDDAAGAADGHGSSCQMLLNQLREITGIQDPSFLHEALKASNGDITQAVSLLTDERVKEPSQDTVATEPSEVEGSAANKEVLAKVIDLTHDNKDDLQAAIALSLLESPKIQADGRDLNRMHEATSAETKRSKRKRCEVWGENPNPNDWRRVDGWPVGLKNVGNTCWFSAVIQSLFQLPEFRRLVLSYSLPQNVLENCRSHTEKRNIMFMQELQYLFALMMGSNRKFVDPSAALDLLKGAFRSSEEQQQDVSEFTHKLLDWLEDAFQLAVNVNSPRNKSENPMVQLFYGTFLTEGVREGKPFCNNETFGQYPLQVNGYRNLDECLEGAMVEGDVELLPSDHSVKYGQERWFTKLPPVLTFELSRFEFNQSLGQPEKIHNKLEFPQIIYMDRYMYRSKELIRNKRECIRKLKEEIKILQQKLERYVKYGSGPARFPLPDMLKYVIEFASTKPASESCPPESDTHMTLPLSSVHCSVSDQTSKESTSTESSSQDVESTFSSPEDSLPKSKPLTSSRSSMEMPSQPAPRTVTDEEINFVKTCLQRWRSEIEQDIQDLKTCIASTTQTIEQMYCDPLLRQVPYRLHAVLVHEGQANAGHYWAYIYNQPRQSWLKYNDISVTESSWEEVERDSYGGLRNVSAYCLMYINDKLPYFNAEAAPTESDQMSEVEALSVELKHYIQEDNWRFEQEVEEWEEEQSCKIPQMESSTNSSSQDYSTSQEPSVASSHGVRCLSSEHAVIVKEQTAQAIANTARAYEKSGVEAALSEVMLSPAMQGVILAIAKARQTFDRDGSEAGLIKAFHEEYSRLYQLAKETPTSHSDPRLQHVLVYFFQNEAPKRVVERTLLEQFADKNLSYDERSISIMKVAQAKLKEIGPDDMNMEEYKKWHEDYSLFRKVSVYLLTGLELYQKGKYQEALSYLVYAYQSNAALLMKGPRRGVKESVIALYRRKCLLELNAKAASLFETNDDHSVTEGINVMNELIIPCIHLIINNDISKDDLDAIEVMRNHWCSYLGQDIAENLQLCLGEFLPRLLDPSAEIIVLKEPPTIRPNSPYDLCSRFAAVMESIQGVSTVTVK
Outline: as §1

Measured: log2 ratio of Biotin-Ahx-Ub-VS probe labelling

USP24, sequence (Q9UPU5 whole entry): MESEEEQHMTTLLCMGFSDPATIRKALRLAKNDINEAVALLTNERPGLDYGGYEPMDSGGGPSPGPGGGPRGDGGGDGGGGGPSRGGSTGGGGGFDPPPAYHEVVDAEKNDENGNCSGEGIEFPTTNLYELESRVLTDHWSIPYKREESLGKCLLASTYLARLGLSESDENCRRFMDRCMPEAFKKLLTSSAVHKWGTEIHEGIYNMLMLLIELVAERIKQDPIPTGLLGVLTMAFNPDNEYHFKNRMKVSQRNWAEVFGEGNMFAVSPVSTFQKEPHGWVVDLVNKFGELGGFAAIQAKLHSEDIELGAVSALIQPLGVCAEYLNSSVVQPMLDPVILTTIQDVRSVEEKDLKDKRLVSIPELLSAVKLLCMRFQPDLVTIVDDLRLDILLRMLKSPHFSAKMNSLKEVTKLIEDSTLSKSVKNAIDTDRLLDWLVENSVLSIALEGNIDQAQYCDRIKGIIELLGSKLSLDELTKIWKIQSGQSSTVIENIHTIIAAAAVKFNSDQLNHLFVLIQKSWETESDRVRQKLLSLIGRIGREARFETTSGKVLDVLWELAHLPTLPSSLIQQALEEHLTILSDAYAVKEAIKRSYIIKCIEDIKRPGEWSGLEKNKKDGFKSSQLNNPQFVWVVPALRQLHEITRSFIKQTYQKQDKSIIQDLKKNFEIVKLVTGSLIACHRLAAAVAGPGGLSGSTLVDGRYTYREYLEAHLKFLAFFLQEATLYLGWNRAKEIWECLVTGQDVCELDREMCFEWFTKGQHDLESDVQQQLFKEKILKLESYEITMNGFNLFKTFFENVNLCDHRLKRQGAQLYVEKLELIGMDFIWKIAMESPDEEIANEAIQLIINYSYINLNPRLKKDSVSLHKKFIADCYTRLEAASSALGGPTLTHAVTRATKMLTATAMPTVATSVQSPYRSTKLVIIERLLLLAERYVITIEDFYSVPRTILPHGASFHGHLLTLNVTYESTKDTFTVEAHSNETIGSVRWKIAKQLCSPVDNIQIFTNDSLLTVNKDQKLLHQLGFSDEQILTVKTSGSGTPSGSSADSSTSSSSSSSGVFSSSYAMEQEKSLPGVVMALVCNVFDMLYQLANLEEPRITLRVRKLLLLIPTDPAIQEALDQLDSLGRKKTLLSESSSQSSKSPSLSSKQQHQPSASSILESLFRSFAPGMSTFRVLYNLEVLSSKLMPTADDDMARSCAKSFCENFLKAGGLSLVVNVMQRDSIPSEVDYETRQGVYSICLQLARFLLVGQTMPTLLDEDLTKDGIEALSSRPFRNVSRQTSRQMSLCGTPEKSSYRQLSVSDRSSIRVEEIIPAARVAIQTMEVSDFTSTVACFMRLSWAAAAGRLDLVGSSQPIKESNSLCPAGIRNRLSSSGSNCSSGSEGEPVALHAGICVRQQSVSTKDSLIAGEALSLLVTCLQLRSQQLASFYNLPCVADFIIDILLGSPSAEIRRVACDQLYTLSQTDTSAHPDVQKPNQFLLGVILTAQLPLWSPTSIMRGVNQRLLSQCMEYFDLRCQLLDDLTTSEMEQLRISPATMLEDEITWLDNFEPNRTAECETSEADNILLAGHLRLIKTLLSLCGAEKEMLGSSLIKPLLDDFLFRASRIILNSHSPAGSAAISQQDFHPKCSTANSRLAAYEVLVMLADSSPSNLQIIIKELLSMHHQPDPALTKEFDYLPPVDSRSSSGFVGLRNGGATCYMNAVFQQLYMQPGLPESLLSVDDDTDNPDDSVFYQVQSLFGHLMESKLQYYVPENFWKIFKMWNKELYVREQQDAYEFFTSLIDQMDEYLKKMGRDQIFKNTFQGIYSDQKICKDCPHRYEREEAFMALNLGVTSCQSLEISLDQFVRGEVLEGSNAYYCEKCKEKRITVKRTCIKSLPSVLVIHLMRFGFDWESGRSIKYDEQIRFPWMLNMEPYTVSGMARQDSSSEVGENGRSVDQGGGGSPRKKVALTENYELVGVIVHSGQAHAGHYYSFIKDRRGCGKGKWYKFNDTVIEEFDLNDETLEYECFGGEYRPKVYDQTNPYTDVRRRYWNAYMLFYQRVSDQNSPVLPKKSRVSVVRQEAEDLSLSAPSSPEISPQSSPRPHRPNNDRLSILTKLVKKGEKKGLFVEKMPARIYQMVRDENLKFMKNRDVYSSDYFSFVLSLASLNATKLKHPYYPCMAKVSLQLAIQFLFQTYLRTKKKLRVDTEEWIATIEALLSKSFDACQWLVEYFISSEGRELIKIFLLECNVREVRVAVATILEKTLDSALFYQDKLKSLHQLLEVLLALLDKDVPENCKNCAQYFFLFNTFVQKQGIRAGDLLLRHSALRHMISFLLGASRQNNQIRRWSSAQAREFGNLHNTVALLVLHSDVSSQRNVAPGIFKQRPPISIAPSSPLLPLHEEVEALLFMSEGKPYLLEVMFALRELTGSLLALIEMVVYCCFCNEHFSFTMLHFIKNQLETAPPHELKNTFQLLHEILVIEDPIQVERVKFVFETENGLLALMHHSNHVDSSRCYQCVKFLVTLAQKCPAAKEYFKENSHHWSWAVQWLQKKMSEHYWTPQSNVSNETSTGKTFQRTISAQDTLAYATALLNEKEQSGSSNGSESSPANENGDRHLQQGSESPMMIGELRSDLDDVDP

Cc1cccc(N(CCC#N)C(=O)CCl)c1C
inactive: [1] 0.16 | [2] -0.0767 | [3] 0.00615 | [4] -0.253
